High-throughput results as filed in PubChem.
Sfp inh – qHTS Assay for Inhibitors of Bacillus subtilis Sfp phosphopantetheinyl transferase (PPTase); actives 3.5% (n = 310,000); AID 1490, 2009; Biochemical Sfp PPTase activity, qHTS; 4'-phosphopantetheinyl transferase ffp (Bacillus subtilis), Q9F4F7; Potency, µM, for inactives: largest response in the series, negative = inhibition, hits mostly inhibitors;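 note: the enzyme is Sfp with the accession as filed and its product quenches rhodamine fluorescence; 0% = enzyme reaction without inhibitor and -100% = no enzyme wells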
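After 15 min at room temperature with compound, 15 nM Sfp received 5 uM rhodamine-CoA plus 12.5 uM BHQ-2-ybbR (50 mM Hepes pH 7.6, 10 mM MgCl2). Rate came from the fluorescence difference over 30 min, ex 525/em 598 nm.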
L3MBTL1 inh – qHTS Assay for the Inhibitors of L3MBTL1 | actives 0.66% (n = 230,000) | Potency, µM (series often up to 57.1 µM), without a hit: at the top dose activity, negative = inhibition, usual class: inhibitors | AID 485360, 2010 | AlphaScreen L3MBTL1–H3K9me1 peptide binding | Lethal(3)malignant brain tumor-like protein 1 (Homo sapiens), Q9Y468; note: % is set by controls: 0 for no effect and ±100 for the full control effect; nearly all actives have a fitted effect of over 60% in size
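L3MBTL1 (50 nM) pre-complexed 30 min with biotinylated H3(1-15)K9me1 peptide (75 nM), then compounds added for 30 min at room temperature; AlphaScreen streptavidin donor/nickel chelate acceptor beads (10 ug/mL final) read after 30 min dark incubation.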
HP1b chromo inh – HTS for Inhibitors of HP1-beta Chromodomain Interactions with Methylated Histone Tails. actives 0.56% (n = 390,000). Chromobox protein homolog 1 (Homo sapiens), P83916. AlphaScreen HP1-beta / biotin-H3K9me3 peptide binding. Potency, µM (top dose mostly 114 µM), without a hit: top-dose activity change, negative = inhibition, most hits filed as inhibitors; note: nearly all actives have a fitted effect of over 70% in size
Target sequence (P83916 whole entry, looked up): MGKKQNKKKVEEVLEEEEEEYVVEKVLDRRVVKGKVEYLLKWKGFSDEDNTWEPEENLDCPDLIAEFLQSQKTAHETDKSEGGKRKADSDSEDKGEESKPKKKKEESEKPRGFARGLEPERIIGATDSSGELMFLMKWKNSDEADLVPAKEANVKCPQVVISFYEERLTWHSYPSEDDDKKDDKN
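HP1-beta protein (50 nM final) preincubated 30 min at room temperature with biotinylated H3(1-18)K9me3 peptide (50 nM) in PBS pH 7.4, 0.01% Tween-20, then compound added for 30 min. AlphaScreen streptavidin donor/nickel chelate acceptor beads (10 ug/mL final), 30 min dark, luminescence read.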
BAZ2B inh – qHTS Assay for Inhibitors of BAZ2B; Bromodomain adjacent to zinc finger domain protein 2B (Homo sapiens), Q9UIF8; AlphaScreen BAZ2B-H3K14Ac peptide displacement; Potency, µM (top dose mostly 114 µM), for the others: at the highest dose activity change, negative = inhibition, most hits filed as inhibitors; actives 4.4% (n = 360,000); AID 504333, 2011; note: % is set by controls: 0 for no effect and ±100 for the full control effect; nearly all actives have a fitted effect of over 60% in size
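BAZ2B (50 nM) with biotin-H3(5-23)K14Ac peptide (50 nM) in PBS pH 7.4, 0.01% Tween-20, preformed 30 min, then compound 30 min at room temperature; top concentration 110uM. AlphaScreen streptavidin donor/nickel chelate acceptor beads (10 ug/mL final), 20 min dark, signal read.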
G9a block – qHTS Assay for Inhibitors of Histone Lysine Methyltransferase G9a; AID 504332, 2011; Potency, µM (highest dose often 102 µM), for inactives: at the top dose activity, negative = inhibition, most hits filed as inhibitors; G9a H3K9 monomethylation, AlphaScreen, 2 h; actives 8.8% (n = 350,000); note: % is set by controls: 0 for no effect and ±100 for the full control effect; nearly all actives have a fitted effect of over 75% in size
Target sequence (Q96KQ7 913-1193 limits assumed): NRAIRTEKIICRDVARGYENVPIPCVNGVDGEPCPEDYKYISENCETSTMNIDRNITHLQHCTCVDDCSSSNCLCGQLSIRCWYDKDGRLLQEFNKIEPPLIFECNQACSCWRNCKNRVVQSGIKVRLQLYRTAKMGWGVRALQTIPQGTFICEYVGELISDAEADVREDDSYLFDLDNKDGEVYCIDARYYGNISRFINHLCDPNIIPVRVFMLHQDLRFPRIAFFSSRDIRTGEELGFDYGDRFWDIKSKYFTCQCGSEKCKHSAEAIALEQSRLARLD
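Methyltransferase reactions run at room temperature for 2 h (20 nM enzyme, 500 nM biotin-H3K9 peptide, 20 uM SAM) after a 15 min compound preincubation; product detected by AlphaScreen beads and anti-H3K9me1 antibody.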
JMJD2A Tudor inh – qHTS Assay for Inhibitors of JMJD2A-Tudor Domain; actives 4.4% (n = 390,000); Potency, µM (doses to about 114 µM), for inactives: at the top dose activity change, negative = inhibition, most hits filed as inhibitors; Lysine-specific demethylase 4A (Homo sapiens), O75164; AlphaScreen JMJD2A-Tudor / H3K4me3 peptide binding; AID 504339, 2011; note: % is set by controls: 0 for no effect and ±100 for the full control effect; nearly all actives have a fitted effect of over 50% in size
Numbers without * were called inactive; ? = inconclusive; . = no result shown; ! = repeats disagree; [ ] = dose if it differs, or a comment. Rows were chosen to be rich in hits. Some 12% of all compounds tested hit in one or more screens of this group. Calls come from the whole dose curve; as a rule, active = well fitted curve in the direction sought with a large enough effect; inconclusive = small, poorly fitted or top-dose-only effect, or another doubt; inactive = no such curve, though single readings can be large; an effect the other way counts as inactive or inconclusive. Potency is the fitted concentration of half-maximal effect.

SMILES	Sfp inh	L3MBTL1 inh	HP1b chromo inh	BAZ2B inh	G9a block	JMJD2A Tudor inh
COC(=O)n1c(=S)oc2cc(Cl)ccc21	25µM*	0%	.	-4%	2.5µM*	.
COc1ccc(C2Nc3ccc(NC(=O)CO)cc3C(=O)N2Cc2cccc(Cl)c2)cc1COc1ccc(NC(C)=O)cc1 (stereo unspecified)	.	.	-9%	.	.	56µM*
Cc1ccc(C(=O)NNC(=O)CCC(=O)NCc2ccccc2)cc1Br	17%	.	1%	-2%	14%	-18%
CC(=O)C1=C(O)C=C2Oc3c(C(C)=O)c(O)c(C)c(O)c3C2(C)C1=O (stereo unspecified)	9%	.	.	.	.	.
CC(C)OC(=O)C1Cc2ccccc2CN1S(=O)(=O)c1cccs1 (stereo unspecified)	7%	.	40%	?	79µM*	-8%
Oc1cc2c(cc1O)C(c1ccccc1)CNCC2 (stereo unspecified)	79µM*!	.	?	.	6.7µM*	32µM*
COc1ccc(C)cc1-n1c(-c2ccc(Cl)cc2)cc2c1CC(C)(C)CC2=O	.	.	-13%	?	?	?
Cc1ccc2cc(C(c3nnnn3Cc3ccccc3)N3CCc4ccccc43)c(=O)[nH]c2c1C (stereo unspecified)	50µM*	.	45%	6%	20µM*	-21%
Cc1cc(S(=O)(=O)Nc2cccc(-c3ccc(N4CCOCC4)nn3)c2)c(C)cc1Cl	.	.	-5%[57 µM]	-38%	-29%[59 µM]	-35%
CC(=O)Nc1ccc(NC(=O)Cc2sc(-c3cccnc3)nc2-c2ccc(C)cc2)cc1	10%	0%	30%	-16%	45µM*	-10%
O=C1CC(c2nc3ccccc3[nH]2)CN1c1cccc(Cl)c1 (stereo unspecified)	.	.	36%	1%	3%[59 µM]	3%
CC(=O)N1CCOc2cc(S(=O)(=O)Nc3c(C)cccc3C(C)C)c(Cl)cc21	.	-3%	30%	-2%	?	-20%
CC1C(=O)C(C)(C)C(=O)OC1c1ccccc1 (stereo unspecified)	7%	-10%	38%	-14%	8%[59 µM]	-11%
CCC(C(=O)NCc1ccccc1Cl)n1nc(C)c2sc3ccccc3c2c1=O (stereo unspecified)	.	.	25%	-5%	1%[59 µM]	-17%
CC1=C(C(=O)OCc2ccccc2)C(c2ccccc2Cl)NC(=O)N1CCCC(=O)O (stereo unspecified)	3%	1%	31%	-33%	-11%	-1%
O=C1N/C(=C/c2ccc(N3CCOCC3)o2)C(=O)N1c1ccccc1	-91%	7%	-20%	-27%	10µM*	?
CN1C=CC=C/C1=C1\SC(=S)N(CC(=O)O)C1=O	45µM*	-11%	7%	50µM*	20µM*	-11%
C=CCNc1nc(C2(C)CC3(CC(C)(C)OC3=O)C(=O)O2)cs1 (stereo unspecified)	5%	0%	18%	1%	40µM*	-13%
COc1ccc(/C=C/N(CCc2ccc(OC)c(OC)c2)C(=O)c2ccccn2)cc1	3%	.	.	.	.	.
CC(NCc1cc(Br)ccc1OCC(N)=O)C12CC3CC(CC(C3)C1)C2 (stereo unspecified)	7%	1%[2.29 µM]	30%	-7%	25%[0.501 µM]	-4%
COc1cccc(C(=O)OCC(=O)NC23CC4CC(CC(C4)C2)C3)c1	.	4%	48%	.	.	0%
CC(C)c1ccc(C2C(C(=O)c3ccco3)=C(O)C(=O)N2CCN2CCOCC2)cc1 (stereo unspecified)	-17%	.	30%	-7%	50µM*	-12%
CC(C)C[C@@H](CC(=O)N[C@@H](CCCN)CC(=O)N[C@@H]1CCCC[C@H]1C(=O)N[C@H](CC(=O)N[C@@H](CCC(=O)O)CC(=O)O)Cc1ccccc1)NC(=O)[C@@H]1CCCC[C@H]1N	12%	.	.	.	.	.
O=C(NCCCN1CCN(c2ccc(F)cc2)CC1)c1ccc2nc(Cc3ccccc3)oc2c1	.	.	-9%[57 µM]	32µM*	-38%[59 µM]	?
CCc1ccc(NC(=O)CNC(=O)[C@@H]2Cc3ccccc3CN2)cc1	-1%	.	14%	-23%	79µM*	-12%
SMILES	Sfp inh	L3MBTL1 inh	HP1b chromo inh	BAZ2B inh	G9a block	JMJD2A Tudor inh
CC(=O)NC1=C(Nc2ccc(N(C)C)cc2)C(=O)c2ccccc2C1=O	-14%	.	?	40µM*	32µM*	?
Cn1c(=O)c(-c2ccc(F)cc2)nc2cnc(Nc3ccccc3)nc21	7%	.	.	.	7%[0.501 µM]	.
Oc1cccc2c(NC(=S)Nc3ccc(OC(F)F)cc3)cccc12	56µM*	-14%	?	45µM*	45µM*	?
COc1ccc(OC)c(/C=N/NC(=O)CC2C(=O)NN=C2C)c1 (stereo unspecified)	19%	5%	14%	-3%	14%[59 µM]	-10%
CCCCCCn1c(SCC#N)nc2ccccc2c1=O	.	.	60%[57 µM]	.	.	15%[57.1 µM]
Nc1ccc2nc(CCCCCCCCc3nc4ccc(N)cc4[nH]3)[nH]c2c1	-1%	-18%	4%	22µM*	32µM*	50µM*
CCOC(=O)C1=C(O)C(=O)C(C(=O)OCC)C1 (stereo unspecified)	.	.	?	.	.	10µM*
O=C1/C(=C/c2ccccc2[N+](=O)[O-])COc2ccccc21	1%	-3%[11.4 µM]	-20%	?	?	?
O=C(O)CCc1ccc(-c2ccc(Br)cc2)n1-c1cccc(O)c1	-7%	.	?	?	45µM*	?
CC1(C)CC(N=c2cc(-c3ccccc3)oc3ccc(Cl)cc23)CC(C)(C)N1	-30%	.	19%	?	71µM*	-23%
[O-]/C(=C(\C(=S)Nc1ccccc1F)[n+]1ccccc1)c1ccc(-c2ccccc2)cc1	18µM*	-12%	4%	-27%	32µM*	-30%
O=C(Oc1c(Cl)cc(Cl)c2cccnc12)c1cccs1	13%	16%	125%	24%	13%[59 µM]	38%
O=C(Nc1ccc2c(c1)C(=O)OC2)c1ccccc1Cl	4%	.	14%	22%	50µM*	-6%
O=C(CCc1ccccc1)NNC(=O)COc1ccc(Br)cc1	12%	.	50µM*	5%	23%[59 µM]	20µM*
O=C(/C=C/c1cccc(Cl)c1)N1CCC(Cc2ccccc2)CC1	-31%	18%	88%	16%	37%[59 µM]	27%
